± gives the standard deviation of the averaged measurements. The full ranking holds about 25,000 sequences; the median of “ln(normalized median fluorescence intensity)” is about 7.9, and the highest 2% start at about 11. The sample holds the highest values, similar sequences and a random draw of the others, so the mix is not that of the screen.
Test system: PfAP2-I AP2 domain 3 (GST-tagged)
Assay: gcPBM binding intensity (ln(normalized median fluorescence intensity)); higher = stronger DNA binding
How it was run: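 In this array assay, P. falciparum DNA-binding domains with a GST tag, expressed in E. coli, were applied for 1 h to primer-extended double-stranded 36-bp intergenic genomic probes and negative controls on an Agilent 4 × 180k array. Bound protein was visualised with Alexa488 anti-GST antibody at 488 nm. Binding intensity is the highest Masliner-normalised natural-log median intensity across replicate spots of either probe orientation.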

| Sequence | gcPBM binding intensity (ln) |
| --- | --- |
| TTCCAAGAAATAATAGTGCATTATTCATTTTAATAA | 11.5 ± 0.42 |
| AAAGAAAACGGACTTTGTACTTAAATATAATATAAA [XGTACX_site8585] | 7.69 ± 0.34 |
| ATTTTTGTTATTACATGTACCCATAATTATTATTAA [XGTACX_site3558] | 8.58 ± 0.75 |
| TAATATAATATATGCACACAAATATGTATATATGTG [CACACA_site2134] | 8.895 ± 0.049 |
| ATATATTTTATATGTGTGCACTATATATATATATAT | 11.4 ± 0.3 |
| TTAAATATATGTAATACGCACACTTAATATTTTGAG [CACACA_site4170] | 8.18 ± 0.35 |
| TCTAATAAAATAAATACATGCATACATACATACATA [TGCATGCA_site895] | 7.76 ± 0.63 |
| TATAATATATGTATATGTACTTATGTTGAGAAACAT [XGTACX_site2117] | 7.72 ± 0.59 |
| GTTTTATAAAAAGGCGCACACATATACATAAATATA [CACACA_site1864] | 8.47 ± 0.37 |
| TATATATGTGTATAGAGTACACGTTTTTTTTAATAT [XGTACX_site3128] | 7.71 ± 0.38 |
| TTATTTTTGTTCATAGTGCATAGAATTTATACATAT | 9.91 ± 0.33 |
| AATATTTTAATGCACACACACAAAAAAAAAAAAAAA [CACACA_site7374] | 11.5 ± 0.73 |
| TAATAAAATATGTACGTGCACATAATTATACTAAAA | 10.3 ± 0.18 |
| GTTGAAAAAAAAAATGCACACGCATACATATAATAT [CACACA_site8117] | 8.71 ± 0.29 |
| ATAATATATGTATGTATGCACTTTTATTATTTTTTT | 8.96 ± 0.15 |
| CTGAAATTAACAAAAGTGCATAAAAATAAAAAATAT [GTGCAC_site9652] | 10.8 ± 0.38 |
| TTGTTATGTTTTATTTGTACGTAGGTTTCTATCAAA [XGTACX_site7636] | 8.12 ± 0.35 |
| ATAAATAAAAATACATGAACAGGTCAGGTTATTTTT [CACACA_negctrl_site1007] | 7.29 ± 0.61 |
| ACTTCATTTTTTTTATGTACACAGAAGATTTACAAA [XGTACX_site4021] | 8.44 ± 0.47 |
| AAAATCTAATATAATGCACACATAAAAAAAAAATCA [CACACA_site8871] | 11 ± 0.68 |
| ATACGTATATAATATACATGCATATATAGCACATAC [TGCATGCA_site376] | 9.11 ± 0.66 |
| CATAACATAAAATAGGTGCACAAAAATTGTAATTGA | 11.37 ± 0.021 |
| TATTTTTTTTGTTAGGTGCATTTACATTTATTTTTA | 10.8 ± 0.61 |
| TTTTTTTCAATATTTGCACACGATTATAATATTTAA [CACACA_site2237] | 9.415 ± 0.035 |

| Sequence | gcPBM binding intensity (ln) |
| --- | --- |
| CATTTTATTTTCTTTGTGCACAAAAATATTTTTTCT | 11.13 ± 0.092 |
| AATAGTCGTGTGCATACACACCTTAACTATAATATA [CACACA_site6636] | 8.83 ± 0.2 |
| AAAAAAAAGTTGTAAGTGCATGTATATAATAATATT | 8.42 ± 0.54 |
| TATGTGCACCCATATACACACACAAATACAATGATA [CACACA_site8295] | 11.3 ± 0.85 |
| ATACAAGAATTAAACACACACAAAATATAAATTCTT [CACACA_site3005] | 7.85 ± 0.71 |
| TCCTTTTTACTACTAGTGCATTATTTACAAGGTCCG [GTGCAC_site9441] | 11.4 ± 0.68 |
| CAACCATTTGTAGGTAAACACACATTATTATTAATA [CACACA_site8842] | 7.47 ± 0.46 |
| AAGAAAATATAAAATGCACACTATAAATTGTATATA [CACACA_site7928] | 8.73 ± 0.014 |
| TCTTTTTTTTCTTTTTTTTTATTTAAATATCAAGTA [CACACA_negctrl_site1354] | 7.59 ± 0.34 |
| AATATAATATAATGCACACATAAACAAAAAAAAAAA [CACACA_site783] | 11.2 ± 1 |
| ATATATCATAAATAAATGAAAATATTTTCTATGTGT [CACACA_negctrl_site689] | 7.77 ± 0.62 |
| AGTATACATTCATTTTGTACTCAATGATTTGATAAC [XGTACX_site6787] | 7.63 ± 0.42 |
| ATATATATATAATTTGTACACACAAATATGCATATA [CACACA_site9136] | 9.18 ± 0.24 |
| CTACCTTTAATATATACACACACATAAAAAAAATAT [CACACA_site8548] | 8.05 ± 0.28 |
| TAAACGTTAGTATGTGTGCACATTAGTAATTTAAAA | 9.65 ± 0.3 |
| TAATAAAAAAAGTGCACACACATAATATATATATAT [CACACA_site3340] | 9.93 ± 0.37 |
| ATATAAGAATAAATAGTGCAAAATAAATGATTATTT | 10.7 ± 0.33 |
| CACTAAATAAGGAAAGTGCATAAAATAAAGGTTATA [GTGCAC_site9793] | 10.4 ± 0.26 |
| ATATATATATAATTATATAAAATATATCATATGTTA [XGTACX_negctrl_site47] | 8.76 ± 0.16 |
| TTGTAATTTATTCAAACACACAATTTGGACCTTTTT [CACACA_site1063] | 7.45 ± 0.51 |
| TATATTGCAAAAAGTACACACATAAATAAATACATA [CACACA_site6589] | 8.2 ± 0.24 |
| TATATATATTCTTTAAAACACACGTAAAGAAGAATT [CACACA_site2718] | 7.94 ± 0.62 |
| TTATAAATTTAAAAAGTGCATAATAATAACAAAAAG | 11.2 ± 0.67 |
